# Rows were chosen to be rich in hits. Some 5.1% of all compounds tested hit in one or more screens of this group.
# CRFR2-BP antag: CRF-BP/CRF-R2 complex antagonism; actives 0.59% (n = 350,000); HEK293 CRF-R2/CRF-BP, CRF-induced calcium fluorescence; AID 588475; inhibition, % at 11.8 µM;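 active means inhibition of the ligand-induced calcium signal above about 50% at the single tested concentration, limit read from the data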
# ANO1 activ: activates or potentiates the mouse TMEM16A chloride channel; Q8BHY3; actives 0.3% (n = 340,000); AID 623877; HEK293 TMEM16A/YFP-H148Q/I152L, iodide quench fluorescence; hits give low values; B-score at 10 µM;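 active means fluorescence-ratio B-score plate-corrected deviation score at least 3 library SD below zero, with starting fluorescence score within 5 deviations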;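 further: channel opened by trigger with iodide after compound preincubation; score built on the fluorescence ratio of max minus min over baseline; more negative score means more quench and so TMEM16A activation or potentiation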
# Target sequence (Q8BHY3 whole entry, looked up): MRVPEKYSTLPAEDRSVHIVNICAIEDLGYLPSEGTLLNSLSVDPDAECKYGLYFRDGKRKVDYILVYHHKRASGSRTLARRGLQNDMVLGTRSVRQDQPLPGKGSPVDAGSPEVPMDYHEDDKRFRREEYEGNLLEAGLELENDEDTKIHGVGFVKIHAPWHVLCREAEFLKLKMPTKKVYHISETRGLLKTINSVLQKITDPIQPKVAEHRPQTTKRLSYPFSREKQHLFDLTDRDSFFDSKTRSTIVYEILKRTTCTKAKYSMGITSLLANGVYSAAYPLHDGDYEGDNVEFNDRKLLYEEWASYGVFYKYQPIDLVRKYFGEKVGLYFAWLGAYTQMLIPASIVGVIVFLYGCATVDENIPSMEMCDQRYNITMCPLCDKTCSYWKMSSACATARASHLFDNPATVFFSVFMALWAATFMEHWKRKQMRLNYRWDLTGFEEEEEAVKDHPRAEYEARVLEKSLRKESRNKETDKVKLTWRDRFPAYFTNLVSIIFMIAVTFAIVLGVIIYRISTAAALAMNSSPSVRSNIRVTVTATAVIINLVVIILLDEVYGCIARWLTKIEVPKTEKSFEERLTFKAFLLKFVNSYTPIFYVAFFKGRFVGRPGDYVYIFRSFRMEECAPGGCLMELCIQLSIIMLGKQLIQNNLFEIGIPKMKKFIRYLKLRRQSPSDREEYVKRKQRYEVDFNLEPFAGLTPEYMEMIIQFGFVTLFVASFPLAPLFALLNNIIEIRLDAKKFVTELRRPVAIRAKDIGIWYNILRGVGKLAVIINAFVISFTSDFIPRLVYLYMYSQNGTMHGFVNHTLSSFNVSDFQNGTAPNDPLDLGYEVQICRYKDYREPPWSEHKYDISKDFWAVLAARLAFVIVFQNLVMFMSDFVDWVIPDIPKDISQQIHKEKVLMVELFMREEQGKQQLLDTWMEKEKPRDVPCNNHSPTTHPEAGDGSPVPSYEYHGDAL
# TMEM16A inh: mouse TMEM16A channel inhibition, primary screen. Q8BHY3. HEK293 TMEM16A/YFP iodide influx fluorescence, ionomycin. normalized B-score (activity score, 25-100; higher = stronger inhibition) at 10 µM. actives 1.2% (n = 310,000);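 active means ratio plate-corrected score three or more library SD toward inhibition, starting fluorescence score within five deviations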;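 further: score derived from kinetic fluorescence span divided by baseline fluorescence per well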
# NR3A LBD binder: NR3A (human) ligand-binding domain modulation; NR3A LBD differential scanning fluorimetry, Tm shift; 0% = protein alone, 100% = glycine-bound protein; Tm shift relative to glycine control, % at 25 µM; actives 2.5% (n = 340,000); AID 1259313;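 active means melting temperature shift of at least 10% of the positive control shift, at one fixed dose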
# CRFBP-R2 agonist: CRF-BP/CRF-R2 complex agonism; HEK293 CRF-R2/CRF-BP, calcium dye fluorescence (FLIPR); percent of saturating CRF peptide response; activation, % at 13.2 µM; actives 0.46% (n = 350,000); AID 588473;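 active means activation of at least 50%, plus an integration ratio under a set limit after plate pattern correction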;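 further: plate controls were neutral control wells without compound for no effect and CRF at EC100 for full effect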
# MPTP inh: blocks calcium-induced mitochondrial swelling; AID 602449; inhibition, % at 10 µM; isolated mouse mitochondria, Ca2+ swelling absorbance, 30 min; actives 1.4% (n = 360,000);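 active means inhibition of 50% or more, scaled per plate between neutral and stimulator controls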;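 further: 0% = DMSO wells given calcium and 100% = 1 mM EGTA wells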
# Active calls of the source: *; i = inactive; . = no result shown.
SMILES,CRFR2-BP antag,ANO1 activ,TMEM16A inh,NR3A LBD binder,CRFBP-R2 agonist,MPTP inh
Cc1c(C(=O)N/N=C/c2cccnc2)sc(=S)n1C,28,i,i,-8,-1,1
Nc1c(-c2cccs2)cnc2c(-c3ccc(F)cc3)cnn12,-3,i,i,30*,1,2
COc1ccc(NS(=O)(=O)c2ccc(O)c(C(=O)OCC(=O)Nc3ccc4c(c3)OCCO4)c2)cc1,11,i,i,19*,0,0
Cc1ccc(CCNC(=O)CC(C)CC2=NS(=O)(=O)c3ccccc3N2)cc1 (stereo unspecified),-3,i,i,-1,-2,-2
O=C(Nc1ccc(Cl)c(Cl)c1)Nc1ccccc1C(=O)O,59*,i,i,18*,-1,28
O=C(c1ccc(OC2CCN(Cc3ccccc3C(F)(F)F)CC2)cc1)N1CCCCC1,-20,i,i,19*,1,0
N#C/C(=C/c1ccc(N2CCCCC2)o1)C(=O)Nc1ccc(Cl)cc1,-117,i,i,12*,155*,1
CCn1c(=NC(=O)c2cccc(N3C(=O)CCC3=O)c2)sc2c(C)ccc(OC)c21,-23,-8.7*,i,-3,3,3
Cc1cc2cc(CNC(=S)Nc3ccc(OC(F)(F)F)cc3)ccc2[nH]1,-1,i,i,12*,-1,3
Cc1ccc2nc(Cl)c(/C=C/C(=O)c3ccco3)cc2c1,101*,i,i,0,0,4
Cc1cc(NC(=O)c2cncc(Br)c2)ccc1NC(=O)c1cc2ccccc2o1,33,i,i,8,-2,-2
O=C(c1cccc(C(F)(F)F)c1)C1CCCN(C(=O)c2cc(C3CC3)[nH]n2)C1 (stereo unspecified),-5,i,i,4,-1,1
CCC(C(=O)NCc1ccc(F)cc1)N(Cc1cccs1)C(=O)c1snc(C(N)=O)c1N (stereo unspecified),-9,i,i,1,-1,-1
[N-]=[N+]=NCCN1CCN(CCc2ccccc2)CCC1=O,3,i,i,-1,0,-1
CC(O)(CS(=O)(=O)Cc1ccccc1)c1ccccc1Cl (stereo unspecified),-13,i,i,1,2,-1
CCOC(=O)c1csc(NC(=O)CN2CCCCC2)n1,11,i,i,1,5,0
COc1ccccc1NC(=O)Nc1nc2ccc(S(N)(=O)=O)cc2s1,-18,i,i,20*,2,-1
CC(OC(=O)c1nc(Cl)ccc1Cl)C(=O)Nc1ccccc1F (stereo unspecified),9,i,i,2,0,-3
Cc1ccc(C)c(OCCCCn2cnc3ccccc3c2=O)c1,1,i,i,1,2,-1
C=CCn1c(SCC(=O)Nc2ccc(N3CCOCC3)cc2)nnc1-c1ccco1,8,i,i,-2,0,1
CN(NC(=O)Nc1ccc(Cl)cc1)c1c(Cl)c(Cl)nn1C,-29,i,i,-2,1,3
N#CC1CC(c2ccccc2)Nc2cc(Cl)ccc2N1 (stereo unspecified),4,i,i,14*,-2,0
CCN(CC)CCNC(Cc1ccccc1)c1cccc(OC)c1 (stereo unspecified),17,i,.,13*,12,1
Cc1cccc(NC(=S)NNC(=O)c2cccc([N+](=O)[O-])c2)c1,13,i,25*,-1,-1,19
C=CCn1c(C)c(/C=C/c2cc[n+](C)cc2)c2ccccc21,-68,i,i,3,36,2
SMILES,CRFR2-BP antag,ANO1 activ,TMEM16A inh,NR3A LBD binder,CRFBP-R2 agonist,MPTP inh
O=C(CN1C(=O)NC(Cc2c[nH]c3ccccc23)C1=O)Nc1ccc(Br)cc1F (stereo unspecified),-23,i,.,12*,0,-1
CCCCCCCCCCCCCCCC[N+](C)(C)CCN(Cc1ccc(OC)cc1)c1ncccn1,-50,i,i,23*,28,11
COc1ccc(CCNc2cc(C)nc3c(-c4ccccc4OC)cnn23)cc1OC,15,i,i,-1,0,2
Cc1occc1-c1nnc(SCC(=O)NCc2cccs2)n1CC1CCCO1 (stereo unspecified),-12,-9.5*,.,-3,-2,-1
O=C(CSc1nnc(NC(=O)C2CC2)s1)Nc1cccc(F)c1,-6,i,i,14*,-3,1
CC(C(=O)Nc1ccc2c(c1)OCCO2)c1ccc([N+](=O)[O-])cc1 (stereo unspecified),-68,i,i,3,110*,1
CC(=O)Nc1ccc(S(=O)(=O)N(C)CCOCc2ccccc2)cc1,-5,i,i,16*,1,1
CC(C)Sc1cc(N2CCCC2)nc(-c2ccccc2)n1,-6,i,i,1,0,1
CC(C)N(C(=O)Cn1cc(S(=O)(=O)CC(=O)NCCc2ccccc2)c2ccccc21)C(C)C,-8,.,.,.,0,-1
Cc1ccccc1C(=O)N1CCC(C(=O)Nc2nccs2)CC1,-36,i,i,1,-3,-4
O=C(COc1ccc(Br)cc1)N1CCc2ccccc21,-12,i,i,12*,2,9
O=C(Nc1nc(-c2ccccc2)cs1)Nc1ccc(F)cc1F,-18,i,i,2,4,2
COCCOc1ccc(C(F)(F)F)cc1NC(=O)COC(=O)Cc1c[nH]c2ccccc12,-16,i,.,21*,0,1
CCOc1ccc(Br)cc1C(=O)Nc1ccc(C(=O)NCC(C)C)cc1,4,i,i,13*,0,-20
COc1ccc(S(=O)(=O)N2CCCCCC2)cc1C(=O)NCCc1ccccc1,112*,i,.,-2,8,1
CC1(C)NC(=S)NC1=S,0,i,.,1,-3,0
O=C(Nc1ccccc1-c1ccccc1)c1cccc(C(F)(F)F)c1,1,i,i,18*,-3,1
Cc1[nH]c2ccccc2c1/C=N/NC(=O)c1cccc([N+](=O)[O-])c1,2,i,i,-3,-2,-1
O=C(Nc1ccc(COc2ccccc2)cc1)c1cccc([N+](=O)[O-])c1,-3,i,i,22*,2,24
CC1(C(=O)NS(=O)(=O)c2cccc(OC(F)F)c2)CCN1C(=O)Cc1ccccc1 (stereo unspecified),.,.,.,.,.,0
CC1(C)CC(=O)C(C2C3=C(CC(C)(C)CC3=O)Oc3ccccc32)C(=O)C1 (stereo unspecified),24,i,i,-5,-4,2
Cc1ccc(S(=O)(=O)/N=C(/Nc2c(C)cccc2C)c2ccccc2)cc1,-37,i,.,0,-2,-1
Cc1ccc2c(c1)N(S(=O)(=O)c1ccc(CN3C(=O)c4cccnc4C3=O)cc1)CCO2,-16,-23*,i,-1,3,0

# Assay outcomes from PubChem BioAssay.
